From PubChem BioAssay
IL1B secr inh = qHTS for Inhibitors of Inflammasome Signaling: IL-1-beta AlphaLISA Primary Screen; THP-1 LPS/ATP IL-1B secretion, AlphaLISA, 16 h; hits give low values; activity change, % at 57.5 µM; actives 4.7% (n = 360,000); AID 743279, 2014; in the data active = activity change below about -50%; inconclusive = mostly about -30% to -49%
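THP-1 cells pretreated 1 hr with compounds (up to 57.5 uM final), then stimulated with LPS (250 ng/mL final) plus ATP (1.25 mM final); secreted IL-1B measured by AlphaLISA after 16 hr, decreased signal indicating inhibition.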
Giardia killer = Small Molecules that selectively kill Giardia lamblia: qHTS. activity change, % at 7.66 µM, hits read low. Giardia lamblia trophozoite viability. actives 0.15% (n = 340,000); in the data active = activity change below about -80%; inconclusive = between about -30% and that limit;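 note: parasites exposed to compound for two days anaerobically before the ATP read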
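Trophozoite viability was measured as ATP-dependent luminescence, read 15-30 min after reagent addition. Before that, parasites at 100 cells/well were exposed to compounds for 48 h, anaerobically, at 37 deg C.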
TDP1 inh = qHTS Assay for Inhibitors of Tyrosyl-DNA Phosphodiesterase (TDP1); recombinant TDP1, AlphaScreen DNA substrate cleavage; actives 0.28% (n = 350,000); Potency, µM (doses to about 130 µM), without a hit: top-dose activity change, negative = inhibition, actives largely listed as inhibitors; note: potency is the fitted concentration of half-maximal effect; nearly all actives have a fitted effect of over 40% in size
Target sequence (Q9NUW8 whole entry, looked up): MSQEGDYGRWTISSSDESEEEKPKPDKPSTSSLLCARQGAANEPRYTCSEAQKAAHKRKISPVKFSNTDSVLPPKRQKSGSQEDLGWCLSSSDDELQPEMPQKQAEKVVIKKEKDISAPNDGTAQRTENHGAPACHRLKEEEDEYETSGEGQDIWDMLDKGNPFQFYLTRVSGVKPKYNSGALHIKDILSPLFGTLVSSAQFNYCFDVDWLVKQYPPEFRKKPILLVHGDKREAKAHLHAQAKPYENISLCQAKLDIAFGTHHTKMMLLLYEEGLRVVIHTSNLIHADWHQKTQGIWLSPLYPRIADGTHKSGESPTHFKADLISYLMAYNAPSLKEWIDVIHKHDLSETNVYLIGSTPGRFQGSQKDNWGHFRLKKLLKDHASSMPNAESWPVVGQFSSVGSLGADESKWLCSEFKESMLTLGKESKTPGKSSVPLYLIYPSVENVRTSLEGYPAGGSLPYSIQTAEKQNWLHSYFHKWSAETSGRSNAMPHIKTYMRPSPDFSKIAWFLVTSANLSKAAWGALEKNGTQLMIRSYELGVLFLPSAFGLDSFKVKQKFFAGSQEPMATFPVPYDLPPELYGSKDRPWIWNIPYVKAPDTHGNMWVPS
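Recombinant human Tdp1 (E. coli-expressed, 1 nM final) preincubated with compounds 15 min at room temperature, then 5'-biotin/3'-phosphotyrosine-FITC DNA substrate (15 nM final) added for 5 min. AlphaScreen beads (10 ug/ml final) added 10 min; cleavage lowers signal.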
DT40 TDP1 no CPT = qHTS for Inhibitors of human tyrosyl-DNA phosphodiesterase 1 (TDP1): qHTS in cells in absence of CPT; DT40 Tdp1-/- hTDP1 cells, no CPT, ATP luminescence, 48 h; Potency, µM (series often up to 46.2 µM), without a hit: at the top dose activity change, negative = growth inhibition, most hits filed as inhibitors; actives 15% (n = 420,000); note: potency is the fitted concentration of half-maximal effect; nearly all actives have a fitted effect of over 55% in size
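Chicken DT40 Tdp1-/- cells complemented with human TDP1, screened without camptothecin (DMSO vehicle only), 400 cells/well. Compounds pin-transferred, cells incubated at 37 °C for at least 48 hr. Growth read as ATP-dependent luminescence (CellTiter-Glo, 30 min at RT).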
ELG1 DNA repair = qHTS screen for small molecules that inhibit ELG1-dependent DNA repair in human embryonic kidney (HEK293T) cells expressing luciferase-tagged ELG1; HEK293T ELG1-luciferase reporter, luminescence, 16 h; DNA damage induced by 5-fluorouridine; Potency, µM (doses to about 46.1 µM), without a hit: top-dose activity change, negative = inhibition, actives largely listed as inhibitors; actives 2.3% (n = 330,000); AID 504467, 2011; note: potency is the fitted concentration of half-maximal effect; nearly all actives have a fitted effect of over 55% in size
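DMSO vehicle served as the neutral condition. Each well held 2,000 cells given 5-fluorouridine plus compound; after 16 hr at 37 °C/5% CO2, ONE-Glo was added and luciferase measured 30 min later.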
TDP1 cell CPT = qHTS for Inhibitors of human tyrosyl-DNA phosphodiesterase 1 (TDP1): qHTS in cells in presence of CPT; chicken DT40 Tdp1-/-;hTDP1 cells + 20 nM CPT, ATP luminescence, 48 h; Potency, µM (top dose mostly 46.2 µM), for the others: top-dose activity change, negative = growth inhibition, usual class: inhibitors; actives 12% (n = 420,000); AID 686979, 2013; note: potency is the fitted concentration of half-maximal effect; nearly all actives have a fitted effect of over 55% in size
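Cell growth measured by CellTiter-Glo luminescence after a minimum 48 h, 37 C compound exposure with 20 nM CPT in Tdp1-knockout DT40 cells stably expressing hTDP1, seeded 400/well; qHTS titration format.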
* marks the source's active call; other numbers are inactive results; ? = inconclusive; . = no result given; [ ] = dose if it differs, or a comment. A selection: hits, their analogues and other compounds. The true share with any hit is near 19%. Unless noted, calls come from the whole dose curve; as a rule, active = well fitted curve in the direction sought with a large enough effect; inconclusive = small, poorly fitted or top-dose-only effect, or another doubt; inactive = no such curve, though single readings can be large; an effect the other way counts as inactive or inconclusive. % is set by controls: 0 for no effect and ±100 for the full control effect.

SMILES	IL1B secr inh	Giardia killer	TDP1 inh	DT40 TDP1 no CPT	ELG1 DNA repair	TDP1 cell CPT
Cc1cc(C)n2nc(C(=O)OCC(=O)NNC(=O)c3ccccc3)nc2n1	9.6	28.7	1.5%	4.1%	28.3%	0.4%
CC#CCOC(=O)C1=CCCN(C)C1	.	.	4.9%	?	.	?
COc1ccc(OC)c2nc3c(C(=O)NCCN(C)C)cccc3nc12	-100.4*	-9.6	.	2.59µM*	.	1.64µM*
COc1ccc(CNC(=O)c2cc3c(=O)[nH]c4ccccc4c3n2C)cc1	45.9	19.8	3.0%	-5.6%	?	?
COc1ccc(C(=O)O)cc1COc1ccc(NC(C)=O)cc1	.	.	-6.7%	.	.	.
CC(C)COP(=O)(OCC(C)C)C(Nc1ccccc1)c1ccc2c(c1)OCO2 (stereo not drawn)	-62.3*	-4.9	-5.9%	?	?	14.6µM*
O=[N+]([O-])c1ccc(N/N=C/c2cccc(O)c2)cc1	-87.6*	8.5	.	20.6µM*	?	?
C=CCNC(=O)CSCc1ccc(Br)cc1	-6.2	17.7	-4.9%	-14.9%	8.6%	-0.3%
COc1ccc(CN2CCNC(=O)C2CC(=O)N(C)Cc2nccn2C)cc1OC (stereo not drawn)	2.4	-9.2	.	?	10.1%	-14.0%
CCOc1ccc(-c2ccc(/C=C3/C(=N)N4C=CSC4=NC3=O)o2)c([N+](=O)[O-])c1	7.2	-2.8	3.4%	?	0.0%	20.6µM*
O=C(CSc1ncnc2c1nnn2-c1ccc(F)cc1)NCc1ccco1	-3.7	-3.2	1.2%	14.6µM*	?	?
COc1ccccc1C(=O)N/N=C/c1c[nH]c2ccccc12	6.8	7.8	.	-18.6%	2.8%	-4.6%
COc1cc(OC)cc(C(=O)Nc2cc(-c3nc4ccccc4s3)ccc2OC)c1	.	.	5.8%	-3.2%	.	0.4%
Cc1ccc(OCc2cc(C(=O)N3CCc4[nH]cnc4C3c3ccccn3)no2)cc1C (stereo not drawn)	17.3	23.3	10.7%	-23.8%	-0.3%	?
OC(CN1CCOCC1)CN1CCOCC1	18.0	-11.0	-1.0%	-5.2%	-1.0%	-2.7%
CSc1ccccc1NC(=O)c1cc(-c2cccnc2)nc2ccc(Br)cc12	?	-1.9	-11.0%	20.6µM*	23.1µM*	?
Cc1ccc(-c2csc3nc4cc(C(N)=O)ccc4c(=O)n23)cc1	-17.5	-7.6	.	-22.9%	15.3%	-19.6%
CC1CN(CCCCSc2ccc(Cl)cc2)CC(C)O1 (stereo not drawn)	-26.5	57.9	.	?	0.9%	20.6µM*
O=C(N/N=C\c1cccc([N+](=O)[O-])c1O)C1COc2ccccc2O1 (stereo not drawn)	85.0	0.0	13.2%	5.17µM*	7.7%	5.17µM*
C=CCn1c(Cc2ccccc2)nc2c(cnn2-c2ccccc2)c1=O	13.8	-11.5	.	23.1µM*	20.6µM*	?
Cc1nc(Cl)c(C(=O)NCc2ccccc2)c(C)c1[N+](=O)[O-]	19.6	25.2	.	-2.2%	-5.8%	-3.2%
O=C(NCCc1ccccc1)C(=O)NCC1OCCN1S(=O)(=O)c1ccc(Br)cc1 (stereo not drawn)	5.9	4.0	2.2%	16.4µM*	-4.0%	?
COc1cccc(S(=O)(=O)NCc2ccc3c(c2)OCO3)c1	-6.2	0.7	6.6%	-18.5%	-13.4%	-21.8%
Cc1cc(Cl)c(S(=O)(=O)N2CCCCCC2)cc1OCC(=O)NC1CCCCC1	-6.4	-14.8	0.5%	1.1%	9.2µM*	-7.6%
CCc1ccc(NC(=O)N2CCN(c3ccc(F)cc3)CC2)cc1	-20.5	-16.3	.	25.9µM*	-1.6%	?
SMILES	IL1B secr inh	Giardia killer	TDP1 inh	DT40 TDP1 no CPT	ELG1 DNA repair	TDP1 cell CPT
O=C(N=Nc1c(O)[nH]c2ccccc12)c1ccco1	?	-22.8	1.2%	16.4µM*	?	?
Cc1nc(C)c(C(=O)Nc2ncc([N+](=O)[O-])s2)o1	21.4	-87.7*	?	?	?	?
Cc1ccc(-c2csc(=Nc3ccc(F)cc3)n2Cc2ccc3c(c2)OCO3)cc1C	.	.	0.6%	14.6µM*	.	18.4µM*
O=C(N=Nc1c(O)[nH]c2ccc(Cl)cc12)c1cc(-c2cccs2)nc2ccccc12	12.8	-11.7	6.7%	?	-21.9%	?
Cc1ccccc1Nc1nn2c(=O)c3ccc(C(=O)NCC(C)c4ccccc4)cc3nc2s1 (stereo not drawn)	.	.	8.5%	14.6µM*	.	14.6µM*
CNc1ncnc2c1ncn2[C@@H]1O[C@H](CO)[C@@H](O)[C@@H]1O	.	.	-1.5%[21 µM]	.	.	.
Cc1ccc(CNC(=O)c2ccc3c(=O)n4c(-c5ccc(C)cc5)csc4nc3c2)cc1	18.4	-4.4	-1.2%	9.2µM*	2.7%	7.31µM*
COc1cc(Cl)c(CC(=O)NO)cc1OC	.	.	.	-0.1%	.	-15.9%
Cc1ccc(NC(=O)C2CCCN(c3nnc(-n4c(C)ccc4C)s3)C2)cc1Cl (stereo not drawn)	.	.	7.6%	20.6µM*	.	?
Cc1ccc(NC(=O)CSc2nc3ccccc3c(=O)[nH]2)cc1[N+](=O)[O-]	5.3	24.8	2.3%	?	10.5%	?
CCOC(=O)c1[nH]c(C)c(CCC(=O)Nc2ccc(C)cc2Cl)c1C	.	.	5.4%	-27.4%	.	-30.0%
COCCCNC(=O)CCCn1c(=O)c2ccccc2n(CC(=O)Nc2ccc(C)cc2Cl)c1=O	.	.	-2.7%	-9.6%	.	-27.0%
c1ccc2nc3c(cc2c1)CCCC3	.	.	.	-13.2%	.	-0.4%
COC(=O)COc1ccc(-c2nccc(-c3ccccn3)n2)cc1	-4.9	-6.9	.	5.7%	?	19.5%
O=C(CN(Cc1ccccc1)S(=O)(=O)c1ccccc1)N/N=C/c1ccccc1[N+](=O)[O-]	?	-4.0	5.1%	20.6µM*	?	?
Cc1ccc(OCC(=O)Nc2cccc(-c3nc4ccccc4s3)c2)cc1	.	.	2.6%	?	.	?
Cc1ccc(Cn2c(SCC(=O)NCc3ccccc3)nc3ccsc3c2=O)cc1	.	.	2.5%	?	.	?
